Source: PubChem BioAssay
A number with no mark means an inactive call. Calls of active or inactive are those of the source.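 How the source made its calls: active means at least 20% inhibition of 6-phosphogluconate dehydrogenase activity; inactive means the rest.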

These compounds were tested against 6-phosphogluconate dehydrogenase, decarboxylating (Homo sapiens) (UniProt P52209) (assay: 6PGD enzyme inhibitors, primary screen, biochemical, human, recombinant enzyme, NADPH absorbance (AID 1159550)). Details: recombinant 6PGD, NADPH absorbance 341 nm; at 10 µM; hits give high values.
Sequence of 6-phosphogluconate dehydrogenase, decarboxylating (Homo sapiens) (P52209 whole entry, looked up): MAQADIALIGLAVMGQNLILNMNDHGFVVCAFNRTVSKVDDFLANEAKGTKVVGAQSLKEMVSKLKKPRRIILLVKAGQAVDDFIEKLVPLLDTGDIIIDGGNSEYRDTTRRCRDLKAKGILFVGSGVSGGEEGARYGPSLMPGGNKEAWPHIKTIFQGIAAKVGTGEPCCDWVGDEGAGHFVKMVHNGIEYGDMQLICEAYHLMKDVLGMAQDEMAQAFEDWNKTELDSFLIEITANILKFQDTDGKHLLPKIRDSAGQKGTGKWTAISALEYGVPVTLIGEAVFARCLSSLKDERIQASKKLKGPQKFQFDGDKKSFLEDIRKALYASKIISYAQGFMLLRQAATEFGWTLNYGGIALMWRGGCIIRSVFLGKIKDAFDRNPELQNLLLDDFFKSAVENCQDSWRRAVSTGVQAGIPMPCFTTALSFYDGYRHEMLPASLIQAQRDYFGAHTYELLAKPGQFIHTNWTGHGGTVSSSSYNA

SMILES | inhibition
CC(C)(OC(=O)c1ccccc1)[C@@H]1Cc2cc3ccc(=O)oc3cc2O1 | 20% (active)
CC(=O)O[C@@H]1CC2C(C)(C)CCC(=O)[C@]2(C)C2CC[C@@]3(C)[C@H](c4ccoc4)OC(=O)C4OC43[C@@]21C (stereo not given in full) | -0.737%
CC[C@H](C(=O)[C@@H](C)[C@@H](O)[C@H](C)[C@@H]1O[C@@H]([C@@H](CC)C(=O)O)CC[C@@H]1C)[C@H]1O[C@]2(C=C[C@@H](O)[C@]3(CC[C@@](C)([C@H]4CC[C@](O)(CC)[C@H](C)O4)O3)O2)[C@H](C)C[C@@H]1C | 2.61%
C#CCCCCCCCCCCCC(=O)CC(O)COC(C)=O (stereo not given) | -5.7%
OC[C@H]1O[C@@H](O[C@H]2[C@H](O)[C@@H](O)[C@H](O)O[C@@H]2CO)[C@H](O)[C@@H](O)[C@@H]1O | -3.99%
Oc1cc(O)cc(/C=C/c2ccccc2)c1 | -1.17%
COc1ccccc1-c1cc(=O)c2cccc(OC)c2o1 | 4.44%
Oc1ccc2c(c1)OC(c1ccc(O)c(O)c1)C(O)C2 (stereo not given) | 6.96%
COc1ccccc1/C=C/C(=O)O | 11.5%
N[C@@H](Cc1cnc[nH]1)C(=O)Nc1ccc2ccccc2c1 | -4.42%
CC(=O)O[C@H]1CC[C@]2(C)C(C[C@H](OC(C)=O)[C@]3(C)C4=CC(=O)O[C@H](c5ccoc5)[C@@]4(C)CCC23)C1(C)C (stereo not given in full) | -15.5%
O=C(O)C(O)C(O)C(=O)O (stereo not given) | 6.59%
CC1(C)CCC2(C(=O)O)CCC3(C)C(=CCC4C5(C)CCC(O)C(C)(C)C5CCC43C)C2C1 (stereo not given) | 0.817%
CC(=O)Oc1cc2c(c(C)c1OC(C)=O)CC=C1[C@@]2(C)CC[C@@]2(C)[C@@H]3C[C@](C)(C(=O)O)CC[C@]3(C)CC[C@]12C | 0.972%
CC(=O)O[C@H]1C[C@@H](OC(C)=O)C(C)(C)[C@@H]2C[C@@H](O)[C@@]3(C)[C@H](CC[C@]4(C)[C@@H](c5ccoc5)OC(=O)[C@H]5O[C@@]534)[C@@]12C | 13.5%
CC12CCC3c4ccc(O)cc4CCC3C1CCC2OC(=O)CCC1CCCC1 (stereo not given) | -3.96%
CC(=O)O[C@H]1CC[C@]2(C)[C@H]3C(=O)C=C4[C@@H]5[C@@H](C)[C@H](C)CC[C@]5(C(=O)O)CC[C@@]4(C)[C@]3(C)CC[C@H]2C1(C)C | 4.87%
COC1=CC(=O)C(O)=C/C1=C/C=C/c1ccccc1 | 4.47%
O=C1C=CC2=C3c4cc(O)c(O)cc4CC3(O)COC2=C1 (stereo not given) | 4.16%
COC(=O)C[C@H]1C(C)(C)C(=O)[C@@H]2CC3C4=CC(=O)O[C@@H](c5ccoc5)[C@]4(C)CC[C@@H]3[C@@]1(C)C2=O (stereo not given in full) | 12.7%

SMILES | inhibition
CC(=O)OC1CCC2(C)C(CCC3C2CCC2(C)C3CC3OC4(CCC(C)CO4)C(C)C32)C1 (stereo not given) | 4.61%
COc1ccc2c(c1)[C@@]1(C)CC[C@@H](O)C[C@@H]1CC2 | 13.3%
CC(=O)Oc1ccc(-c2cc(=O)c3c(OC(C)=O)cc(OC(C)=O)cc3o2)cc1 | -7.11%
CC(C)C1COc2cc3oc(=O)ccc3cc2O1 (stereo not given) | 3.83%
O=C(Oc1cc(OC(=O)c2ccccc2)c2c(c1)O[C@H](c1ccc(OC(=O)c3ccccc3)c(OC(=O)c3ccccc3)c1)[C@@H](OC(=O)c1ccccc1)C2)c1ccccc1 | -9.47%
CNC(C)[C@@H]1CC[C@@H](N)[C@@H](OC2C(O)[C@@H](OC3OC[C@](C)(O)C(NC)[C@H]3O)[C@H](N)C[C@@H]2N)O1 (stereo not given in full) | 1.04%
CC(=O)OC1CCC2(C)C3=C(CC[C@H]2C1(C)C)[C@@]1(C)CC[C@@H]([C@@H](C)CCC=C(C)C)[C@]1(C)CC3 (stereo not given in full) | -9.29%
C/C=C(\C)C(=O)O[C@@H]1[C@@H]2C=C3[C@@H]4CC(=O)O[C@@H](C5=CC(O)OC5=O)[C@]4(C)CC[C@@H]3[C@@](C)(C2=O)[C@@H]([C@@H](O)C(=O)OC)C1(C)C (stereo not given in full) | 0.726%
CC1(C)CC2C1CC[C@]1(CBr)CCC3C(CC(=O)O)C(=O)O[C@@]32C1 (stereo not given in full) | 14.7%
CC(=O)O[C@H]1CC2C(C)(C)[C@H](OC(C)=O)C=C[C@@]2(C)C2CC[C@@]3(C)C(=CC(=O)O[C@@H]3c3ccoc3)[C@]21C (stereo not given in full) | 0.19%
Cc1cc(=O)c2c(O)c(C)c(O)cc2o1 | 15%
CC(C)C(N)C(=O)NC(Cc1c[nH]c2ccccc12)C(=O)O (stereo not given) | 4.18%
Nc1nc2ncc(C(=O)O)nc2c(=O)[nH]1 | 13.3%
COc1c(Cl)ccc(Cl)c1C(=O)O | 7.71%
Cc1ccc(C(C)C)c(O)c1C(=O)O | 7.11%
CC(C)CCCC(C)C1CCC2C3CC(=O)[C@H]4CC(O)CCC4(C)C3CCC12C (stereo not given in full) | -4.09%
C[C@H](CCC(=O)O)[C@H]1CC[C@H]2[C@@H]3C=C[C@@H]4C[C@H](O)CC[C@]4(C)[C@H]3CC[C@]12C | 3.87%
CC1(C)C=CC(=O)[C@]2(C)[C@H]3CC[C@@]4(C)[C@H](c5ccoc5)OC(=O)[C@H]5O[C@]54[C@]3(C)C(=O)C[C@@H]12 | -8.35%
O=C1C[C@@H](c2ccccc2)Oc2cc(O)cc(O)c21 | 17.2%
CC1CCC(C(C)C)C(O)C1 (stereo not given) | -10.6%
